Source: ChEMBL document CHEMBL3988442, “University of Dundee, Small-Polar-MMV Screening Library” (2021)

Target: T1, Tyrosyl-tRNA synthetase, putative (Trypanosoma cruzi (strain CL Brener)) (UniProt Q4DSP6)
T1 sequence (whole entry): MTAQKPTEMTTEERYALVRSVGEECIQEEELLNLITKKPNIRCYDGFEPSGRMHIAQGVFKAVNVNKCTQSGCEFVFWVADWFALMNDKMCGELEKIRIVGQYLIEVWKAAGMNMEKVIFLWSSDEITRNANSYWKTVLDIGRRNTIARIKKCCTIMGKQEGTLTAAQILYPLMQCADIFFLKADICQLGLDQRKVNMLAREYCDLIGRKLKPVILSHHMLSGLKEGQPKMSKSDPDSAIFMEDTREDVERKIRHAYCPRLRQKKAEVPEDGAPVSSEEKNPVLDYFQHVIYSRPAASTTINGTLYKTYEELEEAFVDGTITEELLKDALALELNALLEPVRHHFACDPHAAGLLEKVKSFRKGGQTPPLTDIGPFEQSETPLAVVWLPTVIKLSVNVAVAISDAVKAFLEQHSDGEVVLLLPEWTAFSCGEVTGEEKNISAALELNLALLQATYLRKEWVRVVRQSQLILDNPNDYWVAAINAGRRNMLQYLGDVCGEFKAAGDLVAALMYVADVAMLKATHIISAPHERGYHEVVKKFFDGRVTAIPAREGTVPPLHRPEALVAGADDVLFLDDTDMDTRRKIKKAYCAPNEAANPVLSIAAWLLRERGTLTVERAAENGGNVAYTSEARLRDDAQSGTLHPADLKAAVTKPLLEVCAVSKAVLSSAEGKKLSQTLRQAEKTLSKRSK
Assay: Trypanosoma cruzi tyrosyl tRNA synthetase (TcYRS) _High Tyrosine SOP
Format: functional
Design: scale not given: in the data most compounds retested in dose-response had high values
Details: 30 µM

Row | SMILES | Percent Effect [%]
1 | Cc1cccc(N2CC[C@@H]3CN(C(=O)c4ccco4)CCO[C@@H]3C2)n1 | 7.45
2 | CCC1=N[C@@]2(CC[C@@H]3CN(CC(=O)N(C)C)C[C@@H]32)C(=O)N1CC1CC1 | 0
3 | CCCC(NC(=O)c1ccc(OC)cc1F)c1nnn[nH]1 (stereo not given) | 4.92
4 | Cc1noc(C(C)N2CCN(CC(=O)N3CCOCC3)CC2)n1 (stereo not given) | 2.13
5 | c1ccc(CN2CCCC2Cn2cncn2)nc1 (stereo not given) | 9.36
6 | O=C(c1ccno1)N1CC[C@@H]2O[C@@H](COCCN3CCCC3)CC[C@@H]21 | 5.41
7 | CCOc1ccnc(N2CCN(C(=O)c3cccnc3O)CC2)n1 | 15.3
8 | CC(C)(C(=O)NCC(N)=O)c1ccccc1F | 2.1
9 | CCOc1ncccc1C(=O)N(C)Cc1ncc(C)c(OC)c1C | 5.71
10 | Cc1cccc(C(=O)N2C[C@@H]3CCN(c4cccnc4)C[C@@H]3C2)c1 | 1.06
11 | CC(OCC(F)(F)F)C(=O)Nc1ccc(-n2cncn2)nc1 (stereo not given) | 5.71
12 | Cc1noc(C)c1-c1cncc(C2CCCN2Cc2ccncc2)n1 (stereo not given) | 2.15
13 | C=C(C)CN(Cc1cccc(O)c1)C1CCC(O)CC1 (stereo not given) | 2.15
14 | COc1ccccc1CC(=O)N1CCC(NCc2c[nH]nc2C)CC1 | 7.92
15 | CC(C)Cc1noc(CN2CCN(CCO)CC2)n1 | 3.43
16 | COc1cccc(CN(C)C(=O)CN2CC(n3nc(C)cc3C)C2)c1 | 26.6
17 | CCc1noc(C)c1C(=O)N1CCCC1Cn1nc(C)cc1C (stereo not given) | 4.43
18 | COc1ccc(CN(C)C(=O)CCc2c(C)nc(C)[nH]c2=O)cc1OC | 7.37
19 | Cc1cc(N2CCCN(C(=O)Cc3ccc(O)c(Cl)c3)CC2)ccn1 | 8.33
20 | Cc1ccc2nc(C3CCN(CCO)CC3)nn2c1 | 2.08

Row | SMILES | Percent Effect [%]
21 | Cc1ccsc1C(=O)N1CC(C(=O)N2CCOCC2)C2(CCOCC2)C1 (stereo not given) | -4.23
22 | Cc1ccccc1C(=O)NCc1ccc(N2CCNC(=O)C2)cc1 | 15.3
23 | CC1CCN(S(=O)(=O)NCCCn2cncn2)CC1 | 5.21
24 | CCN(Cc1ccc2c(c1)OCO2)C(=O)NC(C)Cn1cccn1 (stereo not given) | 4.85
25 | CCN(CC)C(=O)CCc1c(C)nc2cc(O)nn2c1C | 4.25
26 | CC(C)NC(=O)[C@@H]1C[C@H](N)CN1C(=O)c1cc2ccccc2[nH]c1=O | 8.42
27 | CCc1ccc(NC(=O)N2C[C@H]3C[C@H](C(=O)NC)[C@@H](C2)O3)cc1 | 1.06
28 | CCN1CC2(CCNCC2)COc2ccccc2S1(=O)=O | -7.41
29 | CN1CCc2cc(C(CNS(=O)(=O)c3cccs3)N3CCCC3)ccc21 (stereo not given) | 0
30 | CC(NC(=O)N(C)Cc1ccc(Cl)s1)c1ccccn1 (stereo not given) | 3.12
31 | O=c1oc(-c2cccs2)nn1CC(O)c1ccccc1 (stereo not given) | 10.4
32 | Cc1cc(NC(=O)NCc2ccccc2OC(F)F)n(C)n1 | 3.12
33 | O=C(Cn1ccc2ccccc21)NCc1ccc(C(=O)O)cc1 | -1.06
34 | CCCNC(=O)Cn1nc(C(C)C)c2cnn(C(C)(C)C)c2c1=O | 8.6
35 | Cc1ccc(CNCc2nnc3n2CCCC3C(F)(F)F)s1 (stereo not given) | 9.29
36 | CCn1c(Cn2cncn2)nnc1C1CCN(Cc2ccncc2)CC1 | 9.68
37 | CC(=O)c1cc(CC(=O)NCc2ccc(CN(C)C)cc2)cs1 | 2.65
38 | CN(Cc1ccsc1)C(=O)CN1CCCC1Cn1cccn1 (stereo not given) | 11.4
39 | c1cnnc(N2CCCC2CNCc2nc3ccccc3o2)c1 (stereo not given) | 15.6
40 | CCN1C[C@@H]2[C@@H](OC)CCN(S(=O)(=O)c3ccccc3)[C@@H]2C1 | 1.06
